LmPK inh = inhibitors of Leishmania mexicana pyruvate kinase; purified LmPK, Kinase-Glo ATP luminescence, 1 h; 0.37% of 290,000 active; Q27686; AID 1721; Potency, µM (titrated, usually from 57.5 µM), inactives show top-dose activity change, negative = inhibition, usual class: inhibitors; further: potency means the concentration at half of the fitted maximal effect; on the % scale 0 is the no-effect control and ±100 the full control effect
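Purified LmPK (0.1 nM) with 0.5 mM PEP and 0.1 mM ADP in imidazole buffer pH 7.2 with MgCl2/KCl, 1 h at room temperature. ATP formed was read by luciferase luminescence and normalized to no-enzyme and uninhibited controls.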
Shiga inhibitor = Shiga toxin inhibition; Vero cells, Shiga toxin protein synthesis inhibition reporter; inhibition, % at 38.7 µM; 9.2% of 290,000 active; in the data active means inhibition mostly above about 28%, no sharp cut-off; inactive means mostly below about 43%; further: 0% is about no effect
CHX counter = affects cycloheximide protein synthesis inhibition readout, counter-screen; cell reporter, cycloheximide protein synthesis inhibition counterscreen; max response, %; 12% of 300,000 active; in the data active means max response mostly above about 13%, no sharp cut-off; inactive means mostly below about 14%; further: read at 38.3 µM for the half of the compounds with a filed dose; 0% is about no effect
RE007 growth inh = less growth of the S. pombe RE007 Vpr strain; AID 651644; 0.21% of 360,000 active; S. pombe RE007 Vpr strain, BacTiter-Glo ATP luminescence, 24 h; Potency, µM (titrated, usually from 92.2 µM), for inactives: at the highest dose activity change, negative = less growth, hits mostly inhibitors; active means well fitted falling curve with a large enough effect; inconclusive means small, poorly fitted or top-dose-only effect; inactive means no such curve, though single readings can be large or run the other way; further: potency means the concentration at half of the fitted maximal effect; on the % scale 0 is the no-effect control and ±100 the full control effect; nearly all actives have a fitted effect of over 50% in size
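Fission yeast strain RE007, carrying one chromosomally integrated HIV-1 vpr copy, was seeded at OD 0.01 in PMG+AL medium with 23 nL pinned compound. After 24 h at 30 °C and 99% humidity, viability was read by BacTiter-Glo luminescence.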
Giardia FBPA inh-1 = blocks Giardia fructose-bisphosphate aldolase activity | A8B2U2 | 0.71% of 290,000 active | purified Giardia FBPA | Potency, µM (highest dose often 59.6 µM), without a hit: top-dose activity, negative = inhibition, hits mostly inhibitors; further: potency means the concentration at half of the fitted maximal effect; on the % scale 0 is the no-effect control and ±100 the full control effect; nearly all actives have a fitted effect of over 55% in size
Target sequence (A8B2U2 whole entry, looked up): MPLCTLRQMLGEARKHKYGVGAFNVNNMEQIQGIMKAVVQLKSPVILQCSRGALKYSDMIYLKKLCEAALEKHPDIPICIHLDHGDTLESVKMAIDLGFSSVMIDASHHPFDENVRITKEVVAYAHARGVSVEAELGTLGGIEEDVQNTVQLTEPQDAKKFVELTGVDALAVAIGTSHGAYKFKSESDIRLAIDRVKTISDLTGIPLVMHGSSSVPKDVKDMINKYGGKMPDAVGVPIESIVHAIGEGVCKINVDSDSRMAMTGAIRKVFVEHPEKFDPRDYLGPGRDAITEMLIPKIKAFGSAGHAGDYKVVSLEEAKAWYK
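Giardia FBPA (40 nM reagent) was preincubated 10 min at RT with compound (up to 57.5 uM final), then substrate plus GAPDH/TPI/NAD/arsenate coupling system with diaphorase/resazurin was added; resorufin fluorescence (525/598 nm) was read after 20 min.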
TbPYK inhibitor = inhibitors of Trypanosoma brucei pyruvate kinase | Potency, µM (series often up to 76.8 µM), for the others: at the top dose activity, negative = inhibition, actives largely listed as inhibitors | TbPYK enzyme, Kinase-Glo Plus ATP luminescence, 45 min | AID 624173 | 0.12% of 410,000 active | Q57TT1; further: potency means the concentration at half of the fitted maximal effect; on the % scale 0 is the no-effect control and ±100 the full control effect; nearly all actives have a fitted effect of over 50% in size
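Glycolytic pyruvate kinase of T. brucei was incubated with substrate, test compound and 130 uM ADP for 45 minutes at room temperature. Luminescent Kinase-Glo Plus signal was measured after 10 minutes.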
Giardia growth = inhibitors of Giardia lamblia growth; Giardia lamblia trophozoite growth inhibition; 5% of 1,500 active; Potency, µM (series often up to 57.5 µM), inactives show at the top dose activity change, negative = inhibition, usual class: inhibitors; shares compounds with Giardia FBPA inh-1;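 further: potency means the concentration at half of the fitted maximal effect; trophozoites exposed to compound for 48 h at 37 °C; on the % scale 0 is the no-effect control and ±100 the full control effect; nearly all actives have a fitted effect of over 70% in size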
Mammalian tox = counter-screen for Giardia aldolase inhibitors: mammalian cell toxicity. shares compounds with Giardia FBPA inh-1. mammalian cell viability counter-screen, qHTS. Potency, µM (doses to about 57.5 µM), for the others: at the top dose viability change, negative = toxicity, hits mostly inhibitors. 4% of 1,500 active;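 further: Chinese hamster ovary cells used as mammalian cytotoxicity surrogate; viability measured as cellular ATP by luminescence; potency means the concentration at half of the fitted maximal effect; compound exposure lasted 48 h before reading; on the % scale 0 is the no-effect control and ±100 the full control effect; nearly all actives have a fitted effect of over 60% in size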
Giardia FBPA inh-2 = confirmation of Giardia fructose-bisphosphate aldolase inhibitors. shares compounds with Giardia FBPA inh-1. purified Giardia aldolase enzyme activity, qHTS. Potency, µM (titrated, usually from 57.5 µM), without a hit: top-dose activity change, negative = inhibition, usual class: inhibitors. 5% of 1,500 active. AID 2787; further: potency means the concentration at half of the fitted maximal effect; on the % scale 0 is the no-effect control and ±100 the full control effect; nearly all actives have a fitted effect of over 45% in size
Rabbit FBPA inh = rabbit FBP aldolase inhibition by Giardia aldolase hits | AID 2794 | shares compounds with Giardia FBPA inh-1 | Rabbit muscle FBPA enzyme inhibition, selectivity counter-screen | 4% of 1,500 active | Potency, µM (doses to about 57.5 µM), inactives show at the highest dose activity, negative = inhibition, actives largely listed as inhibitors; further: potency means the concentration at half of the fitted maximal effect; on the % scale 0 is the no-effect control and ±100 the full control effect; nearly all actives have a fitted effect of over 60% in size
GAPDH coupling = counter-screen for Giardia aldolase inhibitors: GAPDH coupling enzyme. GAPDH coupling enzyme counterscreen, biochemical, qHTS. shares compounds with Giardia FBPA inh-1. 6% of 1,500 active. Potency, µM (titrated, usually from 57.5 µM), for the others: at the top dose activity change, negative = inhibition, hits mostly inhibitors. AID 2795; further: potency means the concentration at half of the fitted maximal effect; on the % scale 0 is the no-effect control and ±100 the full control effect; nearly all actives have a fitted effect of over 55% in size
* marks the source's active call; other numbers are inactive results; ? = inconclusive; nt = not tested or not shown; [ ] = dose if it differs, or a comment. Shown is part of a subset that was picked to be rich in hits. Unless noted, the call rests on the fitted dose curve; in most records, active means well fitted curve in the direction sought with a large enough effect; inconclusive means small, poorly fitted or top-dose-only effect, or another doubt; inactive means no such curve, though single readings can be large; an effect the other way counts as inactive or inconclusive.

SMILES | LmPK inh | Shiga inhibitor | CHX counter | RE007 growth inh | Giardia FBPA inh-1 | TbPYK inhibitor | Giardia growth | Mammalian tox | Giardia FBPA inh-2 | Rabbit FBPA inh | GAPDH coupling
CCN1CCN(CC(=O)Nc2cc(C(F)(F)F)ccc2OCCOC)CC1 | -12% | -8 | -1 | -11% | 6.3µM* | -16% | 37% | -4% | 3% | 0% | 5%
Cc1cc(C)c2nc(-c3ccccn3)cc(C(=O)NCCc3ccc(S(N)(=O)=O)cc3)c2c1 | 9% | -17 | -4 | 14% | 18µM* | -16% | 3%[10.4 µM] | -1% | -1% | 3% | 15%
COc1ccc(CN2CCN(CCCc3ccccc3)CC2)c(OC)c1 | 0% | -5 | -3 | nt | 16µM* | nt | 8% | -14% | -1% | 5% | 13%
O=C(Nc1nccs1)c1ccccn1 | -27% | 97* | 67* | -22% | 18µM* | 0% | ? | -15% | 1% | 2% | 3%
Cc1ccc(NC(=O)CSc2nc3nc(C)c(Br)cc3[nH]2)cc1F | 12% | -5 | 3 | -17% | 18µM* | 2% | ? | 6% | 6% | 6% | 17%
CN(c1ccccc1)S(=O)(=O)c1ccc(C(=O)Nc2nnc(C3CC3)o2)cc1 | 7% | -14 | 0 | -1% | 4.5µM* | -3% | -14%[38.3 µM] | ? | -4% | 7% | -6%
CCN(CC)CCn1c(-c2ccccc2)nc2c(NCCO)nc(C)nc21 | nt | nt | nt | nt | 7% | nt | nt | nt | nt | nt | nt
CC(=O)N1c2ccccc2C(=O)C1N1CCN(c2cc(Cl)ccc2C)CC1 (stereo not given) | nt | nt | nt | nt | nt | -2%[15.4 µM] | nt | nt | nt | nt | nt
O=C(NCc1ccc2c(c1)OCO2)c1cc(-c2ccccc2)on1 | -11% | 4 | 2 | -1% | 3% | -9% | nt | nt | nt | nt | nt
O=C(Nc1ccccc1C(=O)Nc1ccc(F)cc1)c1ccco1 | -3% | 40 | 11 | -3% | nt | -2% | nt | nt | nt | nt | nt
CC(C)C(=O)Nc1cccc(-c2cn3ccsc3n2)c1 | -7% | 15 | 15 | 4% | 0% | -19% | nt | nt | nt | nt | nt
CCN1C(C)=C(C(=O)OC)C(c2ccccc2)N2C(=O)[C@@]3(C(=O)OC)O[C@@]12C1C(=O)N(C)C(=O)C13 (stereo not given in full) | nt | nt | nt | nt | 2%[12.9 µM] | nt | nt | nt | nt | nt | nt
c1ccc(-c2nn[nH]n2)nc1 | -4% | -8 | -2 | 19% | 7.9µM* | -19% | 17%[38.3 µM] | 10% | -4% | 0% | -9%
Cc1ccc(O)c(N=Cc2cccs2)c1 | 1% | 38* | 29* | -29% | 20µM* | 3% | 3% | 13% | 35µM* | 40µM* | 50µM*
N#CC1=C2SCN(c3ccc(F)cc3)CN2C(=O)CC1c1cccc(F)c1 (stereo not given) | 2% | -15 | 4 | -8% | 7.1µM* | ? | 12% | 5% | -28% | ? | -26%
N#Cc1ccccc1NC(=S)NC(=O)c1cccs1 | -5% | 77* | 31* | -21% | 10µM* | -12% | ? | -13% | ? | ? | ?
Cc1cc(-c2ccccc2)nc2[nH]n(-c3ccccc3)c(=O)c12 | -1% | -17 | -4 | -1%[3.69 µM] | -12% | nt | nt | nt | nt | nt | nt

Compound activity deposited in PubChem by National Center for Advancing Translational Sciences (NCATS).
